Inconclusive results are not listed. A number with no mark means an inactive call. Activity calls are given as the source filed them. Calls follow the shape of the dose curve; as a rule, active = well fitted curve in the direction sought with a large enough effect; inconclusive = small, poorly fitted or top-dose-only effect, or another doubt; inactive = no such curve, though single readings can be large; an effect the other way counts as inactive or inconclusive. Starred links: 1 amine or outer side, 2 acyl side, 3 side chain; linkers in the order of their positions; H or OH if unused. Positions of bridges follow the written chain, without caps; N, C: chain ends. Non-standard residues stand in square brackets, D forms with d. Residues, ends and D or L forms follow the SMILES beside them. Chains are numbered I, II in the order given. Actinocin(9to1) = Cc1c2oc3c(C)ccc(C(=O)[*:1])c3nc-2c(C(=O)[*:2])c(N)c1=O; NMeV = CN[CH](C(=O)O)C(C)C; Sar = CNCC(=O)O

Experiment [1] in a line: NS1 protein of Zika virus - qHTS assay to identify small molecule inhibitors in human HEK 293 cells (AID 1347053). Also: nearly all actives have a fitted effect of over 55% in size.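 As to activity change, negative = inhibition: plate controls were infected untreated cells for no effect and uninfected cells for full effect.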 The settings on record: HEK293 ZIKV MR766 infection, NS1 TR-FRET, 24 h; series mostly up to 46.1 µM. In short, it runs like this: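 In this cell-based screen, HEK 293 cultures received compound for one hour before Zika MR766 at MOI = 0.5. NS1 was quantified 24 hours later by TR-FRET, normalized to virus-free wells and infected wells.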
(qHTS replaces the single test concentration by a dilution series.)

The nature of experiment [2]: qHTS of pediatric cancer cell lines to identify multiple opportunities for drug repurposing: Primary screen for TC32 cells (AID 1347089). Also: nearly all actives have a fitted effect of over 60% in size. As to activity change, negative = cytotoxic: % is scaled to controls: 0 for no effect and ±100 for the full control effect. The following applies: TC32 Ewing sarcoma viability, CellTiter-Glo luminescence, 48 h; series mostly up to 45.8 µM. Summed up:
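A viability screen of TC32 cells was run over 48 h, with primary MIPE doses spanning 0.78 nM–46 µM and NPC doses 0.59 nM–46 µM. ATP luminescence (CellTiter-Glo) served as the read-out.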

Experiment [3] in a line: qHTS of pediatric cancer cell lines to identify multiple opportunities for drug repurposing: Primary screen for DAOY cells (AID 1347090). Also: nearly all actives have a fitted effect of over 55% in size.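 As to activity change, negative = cytotoxic: plate controls were DMSO for no effect and bortezomib for full effect.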 The settings on record: DAOY medulloblastoma viability, CellTiter-Glo luminescence, 48 h; series mostly up to 46 µM. Summed up:
(§1)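 Viability measured as metabolically active cells via CellTiter-Glo luminescence following 48 hours of compound exposure, 11-point dilutions in confirmatory testing. 500-1,000 cells/well plated 5 hours before dosing; controls were DMSO and 2.3 µM bortezomib.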

Experiment [4] in a line: qHTS of pediatric cancer cell lines to identify multiple opportunities for drug repurposing: Primary screen for SK-N-MC cells (AID 1347093).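 As to activity change, negative = cytotoxic: plate controls were DMSO neutral control for no effect and bortezomib for full effect.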 The following applies: SK-N-MC viability, CellTiter-Glo luminescence, 48 h; series mostly up to 46 µM. Summed up:
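Metabolically active cells were quantified by ATP-dependent luminescence (CellTiter-Glo, 15 min at room temperature) following 48 h treatment. Cells had been plated at 500-1,000 per well and settled for 5 h beforehand.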

A short description of experiment [5]: qHTS of pediatric cancer cell lines to identify multiple opportunities for drug repurposing: Primary screen for SJ-GBM2 cells (AID 1347091).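 As to activity change, negative = cytotoxic: plate controls were DMSO neutral control for no effect and bortezomib for full effect.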 The following applies: SJ-GBM2 viability, CellTiter-Glo luminescence, 48 h; series mostly up to 46 µM. In short, it runs like this:
as §1

Experiment [6] in a line: qHTS of pediatric cancer cell lines to identify multiple opportunities for drug repurposing: Primary screen for A673 cells (AID 1347092). Also: nearly all actives have a fitted effect of over 45% in size. As to activity change, negative = cytotoxic: % is scaled to controls: 0 for no effect and ±100 for the full control effect. The following applies: A673 Ewing sarcoma viability, CellTiter-Glo ATP luminescence, 48 h; series mostly up to 46 µM. Summed up:
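Titration-based qHTS on A673 cells: MIPE compounds spanned 11 points (0.78 nM to 46 µM final), NPC compounds 8 points (0.59 nM to 46 µM final). Viability after 48 h was measured by ATP luminescence.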
Potency is read from the fitted curve at half-maximal effect.

For `CCC(C=C[C@@H]1OC(=O)C=C[C@H]1C)=C[C@H](C)CC=CC(C)=C[C@@H](C)C(=O)[C@@H](C)[C@H](O)[C@@H](C)CC(C)=CC(=O)O`, the Potency was 0.124 µM (active) in experiment [1], 0.0777 µM (active) in experiment [2], 0.0782 µM (active) in experiment [3] and 0.0247 µM (active) in experiment [4].
Turning to `Cc1c2oc3c(C)ccc(C(=O)NC4C(=O)NC(C(C)C)C(=O)N5CCCC5C(=O)N(C)CC(=O)N(C)C(C(C)C)C(=O)OC4C)c3nc-2c(C(=O)NC2C(=O)NC(C(C)C)C(=O)N3CCCC3C(=O)N(C)CC(=O)N(C)C(C(C)C)C(=O)OC2C)c(N)c1=O` (configuration not stated) (I: TVP[Sar][NMeV] / II: TVP[Sar][NMeV]; ester I:1-I:C, II:1-II:C; linker I:N-II:N via Actinocin(9to1); configuration not given here), the Potency in experiment [1] was 7.43 µM (active); in experiment [2], 0.523 µM (active); in experiment [4], 0.001 µM (active).
In the case of `C[C@H](NC(=O)Cc1cc(F)cc(F)c1)C(=O)N[C@H](C(=O)OC(C)(C)C)c1ccccc1`, the Potency result in experiment [1], in experiment [2] and in experiment [5] was “inactive” in each case. Besides, the Potency in experiment [4] is 14.8 µM (active).
On to `C[C@H](NCc1ccc(OCc2cccc(F)c2)cc1)C(N)=O`, for which the Potency in experiment [1] is 23.5 µM (active); in experiment [2], 18.6 µM (active); in experiment [5], 10.5 µM (active); in experiment [6], 5.9 µM (active); in experiment [4], 2.64 µM (active).
As to `C[C@H](NC(=O)[C@@H](O)c1cc(F)cc(F)c1)C(=O)N[C@@H]1C(=O)N(C)c2ccccc2-c2ccccc21`, the Potency entry in experiment [1], in experiment [3] and in experiment [5] was “inactive” each time.
For `CNC(=O)c1cccc(-c2ccc3c(N4CCOC[C@H]4C)nc(N4CCOC[C@H]4C)nc3n2)c1`, the Potency result in experiment [1] was “inactive”. The Potency in experiment [2] was 0.523 µM (active); in experiment [5], 0.105 µM (active); in experiment [6], 0.148 µM (active).
As to `O=C1c2cccc(O)c2C(=O)c2c(O)cc(CO)cc21`, the Potency result in experiment [1], in experiment [2] and in experiment [5] was “inactive” in each case.
On to `C[N+]1(C)[C@@H]2C[C@@H](OC(=O)C(O)(c3cccs3)c3cccs3)C[C@H]1[C@@H]1O[C@@H]12`, for which the Potency entry in experiment [1], in experiment [2], in experiment [3], in experiment [6] and in experiment [4] was “inactive” each time.
Regarding `O=c1c(O)c(-c2ccc(O)c(O)c2)oc2cc(O)ccc12`, the Potency entry in experiment [1] and in experiment [2] was “inactive” throughout. In addition, the Potency in experiment [5] is 18.7 µM (active).
As to `C#Cc1cccc(Nc2ncnc3cc(OCCOC)c(OCCO)cc23)c1`, in experiment [1], the Potency entry was “inactive”. In addition, the figures for the Potency in experiment [3], in experiment [5] and in experiment [6] were 3.72 µM (active), 5.26 µM (active) and 0.187 µM (active), respectively.
Regarding `Cc1ccc2nc(NCCN)c3ncc(C)n3c2c1`, the Potency is 26.4 µM (active) in experiment [1]; 23.4 µM (active) in experiment [2]; 14.8 µM (active) in experiment [3]; 1.87 µM (active) in experiment [6]; 1.66 µM (active) in experiment [4].
Consider `CC(C)(C)[C@H](NC(=O)c1ccc(N)c(Cl)c1)C(=O)N1CCC[C@@H]1C(=O)N[C@H](C#N)CC(=O)O`, for which the activity change, negative = inhibition in experiment [1] is 0.927% [at 4.81 µM]. For the same molecule, the activity change, negative = cytotoxic is 10.4% [at 4.81 µM] in experiment [2] and 0.43% [at 4.84 µM] in experiment [5].
Consider `COc1cc(OC)c(C=CS(=O)(=O)Cc2ccc(OC)c(NCC(=O)O)c2)c(OC)c1`, for which the Potency was 0.469 µM (active) in experiment [1]; 0.294 µM (active) in experiment [2]; 0.166 µM (active) in experiment [5]; 0.148 µM (active) in experiment [6]; 0.0935 µM (active) in experiment [4].
For `CN(C)CCN1C(=O)c2cccc3cc(N)cc(c23)C1=O`, in experiment [1], the Potency entry is “inactive”. Also, the Potency in experiment [3] was 23.5 µM (active); in experiment [5] it was 14.8 µM (active); in experiment [6], 14.8 µM (active).
As to `COc1ccc(CCC(=O)c2c(O)cc(O[C@@H]3O[C@H](CO)[C@@H](O)[C@H](O)[C@@H]3O[C@@H]3O[C@@H](C)[C@H](O)[C@@H](O)[C@@H]3O)cc2O)cc1O`, the Potency entry in experiment [1], in experiment [2] and in experiment [5] was “inactive” throughout. Moreover, the Potency in experiment [4] is 3.32 µM (active).
For the molecule `C[C@](Cc1c[nH]c2ccccc12)(NC(=O)OC1C2CC3CC(C2)CC1C3)C(=O)NC[C@H](NC(=O)CCC(=O)O)c1ccccc1` (some centres not stated), the Potency result in experiment [1], in experiment [2] and in experiment [3] was “inactive” each time. The Potency in experiment [4] was 20.9 µM (active).
Turning to `CC(C)(N)c1ccc(-c2nc3ccccc3nc2-c2ccccc2)cc1`, the Potency in experiment [1] is 18.7 µM (active); in experiment [5], 23.5 µM (active); in experiment [6] it was 5.9 µM (active); in experiment [4], 4.69 µM (active). In addition, the Potency result in experiment [2] was “inactive”.
For `CCNC(=O)Nc1ccc(-c2nc3c(c(N4CCOC[C@H]4C)n2)CCN(C2COC2)C3)cc1` the same measures were “inactive”, 0.743 µM (active), 1.48 µM (active), 0.209 µM (active) and 3.3 µM (active).
For `CN1C(C(=O)Nc2ccccn2)=C(O)c2sc(Cl)cc2S1(=O)=O` the same measures were “inactive”, “inactive”, 2.96 µM (active), 4.69 µM (active) and “inactive”.
As to `Nc1nc2c(c(=O)[nH]1)N(C=O)[C@H](CNc1ccc(C(=O)N[C@@H](CCC(=O)O)C(=O)O)cc1)CN2`, the Potency entry in experiment [1], in experiment [3] and in experiment [5] was “inactive” throughout. For the same molecule, in experiment [6], the Potency is 7.43 µM (active).

Values taken from PubChem BioAssay (NCATS).
